From PubChem BioAssay (NCI)
Compounds without any hit were thinned out: in the full panel of roughly 79,000, 15% have a hit. Unmarked numbers belong to inactive results. Active and inactive are the calls of the source. No stated cut-off is given here; in the data, active means growth inhibition above about 70%; inactive means the rest.

assay: NCI Yeast Anticancer Drug Screen. Data for the rad50 strain (AID 155);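 further: 0% = growth of vehicle-only cultures of the same strain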; settings: S. cerevisiae rad50 strain growth inhibition; at 50.0 µM; hits give high values
In short: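 Inhibition values express reduced yeast growth in compound-treated cultures relative to vehicle-treated controls.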

Compound	growth inhibition
COc1cc(NCCCCCNC(C)C)c2ncccc2c1OC	-15.1%
CCOC(=O)Cn1c(=O)n(C)c(=O)c2c1ncn2Cc1ccccc1	0.7%
CSC(SC)=C1Sc2cccc(Cl)c2S1	1.65%
CCOC(=O)C1(C)Sc2ccccc2N=C1c1ccccc1 (stereo not given)	25.9%
CCOc1ccc(/C=C2\N=C(c3cccc(Cl)c3)OC2=O)cc1	12.2%
CC(O)C(N=Cc1nc(-c2ccccc2)oc1O)C(=O)O (stereo not given)	-3.25%
c1cc(OCC2CO2)ccc1OCC1CO1 (stereo not given)	41%
CN(C)CC1(Cc2ccccc2)CCC(Cc2ccccc2)C1=O (stereo not given)	85.5% (active)
COc1cc(NCCCCCCNCC(C)C)c2nccc(C)c2c1	53.1%
CCOC(=O)C1=NN(c2ccccc2)C(=O)/C1=C\N1CC(=O)NC1=S	-19.4%
CC1NC(=O)C2Cc3ccc(O)c(c3)Oc3cccc(c3)C(O)C(C(=O)N2C)N(C)C(=O)C(C)NC(=O)C(Cc2ccc(O)c(O)c2)N(C)C(=O)C(C)NC1=O (stereo not given)	6.75%
O=C(Nc1ccc(Cl)cc1)c1ccc(C(=O)Nc2ccc(Cl)cc2)cc1	-12.9%
O=C(CCc1cc(-c2ccc(F)cc2)n[nH]1)N(Cc1ccccc1)Cc1ccccc1	-20.1%
c1ccc(C(=C2CCCCCCCCCCCCC2)c2ccccc2)cc1	-25.2%
C/C(O)=C(\C=NC(=S)c1ccncc1)C(=O)Nc1ccccc1C	-26.4%
c1ccc(Cc2nnc(Cc3ccccc3)nn2)cc1	10.8%
C=C(COC(C)=O)CC(/C=C(\C)CCC=C(C)C)OC(C)=O (stereo not given)	-6.25%
Nc1nc2c(ncn2C2OCC(O)C(O)C2O)c(=O)[nH]1 (stereo not given)	15.6%
COc1cccc(NC(=O)CC(=O)Nc2cccc(OC)c2)c1	-5.05%
c1ccc(N=C2N=c3ccccc3=C2c2c(Nc3ccccc3)[nH]c3ccccc23)cc1	20.4%

Compound	growth inhibition
Cc1ncc2c(=O)c3c(oc2n1)c1ccccc1n3Cc1ccccc1	8.75%
O=C1NC2CCC(NC(=O)N1c1ccccc1)C1=C2C1	-28.6%
CC(NCc1cc(O)c(CNC(C)c2ccccc2)cc1O)c1ccccc1 (stereo not given)	4.55%
Cc1cc(Cl)ccc1OCCCC(=O)NC(Cc1c[nH]c2ccccc12)C(=O)O (stereo not given)	3.35%
OCCOCCNc1ncnc2cc(Cl)ccc12	-12.4%
COc1cc(C(=O)C(C)Br)cc(OC)c1OC (stereo not given)	3.1%
C[C@H](CCC(=O)O)[C@H]1CC[C@H]2[C@@H]3[C@@H](O)C[C@@H]4C[C@H](O)CC[C@]4(C)[C@H]3C[C@H](O)[C@]12C	-3.3%
CC(=O)Nc1cc(F)c(N)c(F)c1	-10.9%
CS(=O)(=O)C(CCC(=O)c1cccs1)C(=O)c1ccccc1 (stereo not given)	-2.95%
O=C1C2C3C=CC(C2C(=O)N1CCl)C1C2C(=O)N(CCl)C(=O)C2C31 (stereo not given)	4.2%
COc1cc(C2C3=C(COC3=O)Oc3cc4c(cc32)OCO4)cc(OC)c1OC(C)=O (stereo not given)	-15.5%
CC(C)CCCC(C)C1CCC2(C)C3CCC(C(C)O)C(C)(CCCO)C3CCC12C (stereo not given)	47.8%
O=C(Nc1ccc(NC(=O)Nc2cc(C(F)(F)F)ccc2Oc2ccc(Cl)c(Cl)c2)cc1)Nc1cc(C(F)(F)F)ccc1Oc1ccc(Cl)c(Cl)c1	-28.2%
Cn1ncc2c(=O)[nH]c(-c3ccccc3)nc21	-0.75%
Cn1c(=O)c2c(ncn2CC(=O)O)n(C)c1=O	-3.9%
CC(C)=NNC(=O)c1ccccc1O	33.9%
Cc1ccc2ccc(=O)oc2c1	7.9%
CCCCCCCCCCCCCCCCCC(N)=O	5.2%
Cn1c2c(cc(-c3ccccc3)c1=O)COc1ccccc1-2	31.1%
C=C(C)C(=O)OC1C/C(CO)=C\C(O)C/C(C)=C/C2OC(=O)C(=C)C21 (stereo not given)	55%

assay: NCI Yeast Anticancer Drug Screen. Data for the mec2-1 strain (AID 157); settings: S. cerevisiae mec2-1 strain, at 50.0 µM, hits give high values
In short: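 Vehicle-treated cultures served as reference for growth inhibition of compound-exposed mec2-1 yeast.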

Compound	growth inhibition
COc1cc(NCCCCCNC(C)C)c2ncccc2c1OC	-9.9%
CCOC(=O)Cn1c(=O)n(C)c(=O)c2c1ncn2Cc1ccccc1	-31.2%
CSC(SC)=C1Sc2cccc(Cl)c2S1	11.3%
CCOC(=O)C1(C)Sc2ccccc2N=C1c1ccccc1 (stereo not given)	48.5%
CCOc1ccc(/C=C2\N=C(c3cccc(Cl)c3)OC2=O)cc1	15.3%
CC(O)C(N=Cc1nc(-c2ccccc2)oc1O)C(=O)O (stereo not given)	-6.55%
c1cc(OCC2CO2)ccc1OCC1CO1 (stereo not given)	19.9%
CN(C)CC1(Cc2ccccc2)CCC(Cc2ccccc2)C1=O (stereo not given)	63.4%
COc1cc(NCCCCCCNCC(C)C)c2nccc(C)c2c1	44.5%
CCOC(=O)C1=NN(c2ccccc2)C(=O)/C1=C\N1CC(=O)NC1=S	-14.2%
CC1NC(=O)C2Cc3ccc(O)c(c3)Oc3cccc(c3)C(O)C(C(=O)N2C)N(C)C(=O)C(C)NC(=O)C(Cc2ccc(O)c(O)c2)N(C)C(=O)C(C)NC1=O (stereo not given)	-19.3%
O=C(Nc1ccc(Cl)cc1)c1ccc(C(=O)Nc2ccc(Cl)cc2)cc1	-26.4%
O=C(CCc1cc(-c2ccc(F)cc2)n[nH]1)N(Cc1ccccc1)Cc1ccccc1	11.2%
c1ccc(C(=C2CCCCCCCCCCCCC2)c2ccccc2)cc1	2.9%
C/C(O)=C(\C=NC(=S)c1ccncc1)C(=O)Nc1ccccc1C	-37.6%
c1ccc(Cc2nnc(Cc3ccccc3)nn2)cc1	8.35%
C=C(COC(C)=O)CC(/C=C(\C)CCC=C(C)C)OC(C)=O (stereo not given)	-1.15%
Nc1nc2c(ncn2C2OCC(O)C(O)C2O)c(=O)[nH]1 (stereo not given)	-9.7%
COc1cccc(NC(=O)CC(=O)Nc2cccc(OC)c2)c1	3.6%
c1ccc(N=C2N=c3ccccc3=C2c2c(Nc3ccccc3)[nH]c3ccccc23)cc1	5.5%

Compound	growth inhibition
Cc1ncc2c(=O)c3c(oc2n1)c1ccccc1n3Cc1ccccc1	9.15%
O=C1NC2CCC(NC(=O)N1c1ccccc1)C1=C2C1	-8.85%
CC(NCc1cc(O)c(CNC(C)c2ccccc2)cc1O)c1ccccc1 (stereo not given)	0.4%
Cc1cc(Cl)ccc1OCCCC(=O)NC(Cc1c[nH]c2ccccc12)C(=O)O (stereo not given)	2.9%
OCCOCCNc1ncnc2cc(Cl)ccc12	-14.7%
COc1cc(C(=O)C(C)Br)cc(OC)c1OC (stereo not given)	46.1%
C[C@H](CCC(=O)O)[C@H]1CC[C@H]2[C@@H]3[C@@H](O)C[C@@H]4C[C@H](O)CC[C@]4(C)[C@H]3C[C@H](O)[C@]12C	-7.05%
CC(=O)Nc1cc(F)c(N)c(F)c1	-4.3%
CS(=O)(=O)C(CCC(=O)c1cccs1)C(=O)c1ccccc1 (stereo not given)	3.25%
O=C1C2C3C=CC(C2C(=O)N1CCl)C1C2C(=O)N(CCl)C(=O)C2C31 (stereo not given)	21.1%
COc1cc(C2C3=C(COC3=O)Oc3cc4c(cc32)OCO4)cc(OC)c1OC(C)=O (stereo not given)	-22.9%
CC(C)CCCC(C)C1CCC2(C)C3CCC(C(C)O)C(C)(CCCO)C3CCC12C (stereo not given)	27.4%
O=C(Nc1ccc(NC(=O)Nc2cc(C(F)(F)F)ccc2Oc2ccc(Cl)c(Cl)c2)cc1)Nc1cc(C(F)(F)F)ccc1Oc1ccc(Cl)c(Cl)c1	-45.4%
Cn1ncc2c(=O)[nH]c(-c3ccccc3)nc21	-8.35%
Cn1c(=O)c2c(ncn2CC(=O)O)n(C)c1=O	-28.1%
CC(C)=NNC(=O)c1ccccc1O	-7.7%
Cc1ccc2ccc(=O)oc2c1	1.05%
CCCCCCCCCCCCCCCCCC(N)=O	-14.2%
Cn1c2c(cc(-c3ccccc3)c1=O)COc1ccccc1-2	-13.9%
C=C(C)C(=O)OC1C/C(CO)=C\C(O)C/C(C)=C/C2OC(=O)C(=C)C21 (stereo not given)	31.1%
